Inconclusive results are not listed. The source made the active and inactive calls. Calls come from the whole dose curve; as a rule, active = well fitted curve in the direction sought with a large enough effect in the repeat runs; inconclusive = weak or mixed curves; inactive = no such curve, though single readings can be large; an effect the other way counts as inactive or inconclusive.
What was measured:
[1] = qHTS assay to identify small molecule antagonists of the glucocorticoid receptor (GR) signaling pathway - cell viability counter screen (AID 720693); conditions: GR-bla HeLa viability, CellTiter-Glo luminescence, 18 h, with 5 nM dexamethasone present; series mostly up to 58.5 µM; note: nearly all actives have a fitted effect of over 55% in size
[2] = qHTS assay for identifying genotoxic compounds that show differential cytotoxicity against isogenic chicken DT40 cell lines with known DNA damage response pathways - wild type cell line (AID 743012); conditions: DT40 wild type chicken cells viability, CellTiter-Glo, 40 h; series mostly up to 68.4 µM; note: nearly all actives have a fitted effect of over 60% in size
How it was run: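 Cells (DT40 wild type, 300/well) are treated with DMSO-dissolved compounds after a ~0.5 h pre-incubation and kept 40 h at 37 C/5% CO2. Viability is then measured by CellTiter-Glo luminescence following 30 min at room temperature.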

[3] = qHTS assay for identifying genotoxic compounds that show differential cytotoxicity against isogenic chicken DT40 cell lines with known DNA damage response pathways - Rev3 mutant cell line (AID 743014); conditions: chicken DT40 Rev3-/- viability, CellTiter-Glo, 40 h; series mostly up to 68.4 µM; note: nearly all actives have a fitted effect of over 55% in size
[4] = qHTS assay for identifying genotoxic compounds that show differential cytotoxicity against isogenic chicken DT40 cell lines with known DNA damage response pathways - Rad54/Ku70 mutant cell line (AID 743015); conditions: DT40 Rad54/Ku70 mutant viability, CellTiter-Glo, 40 h; series mostly up to 66.8 µM; note: nearly all actives have a fitted effect of over 60% in size
[5] = qHTS assay to identify small molecule antagonists of the androgen receptor (AR) signaling pathway - cell viability counter screen (AID 743033; note: nearly all actives have a fitted effect of over 45% in size); conditions: AR-bla HEK293 viability, CellTiter-Glo luminescence, 16 h; series mostly up to 58.5 µM
[6] = qHTS assay to identify small molecule antagonists of the androgen receptor (AR) signaling pathway using the MDA cell line - cell viability counter screen (AID 743041; note: nearly all actives have a fitted effect of over 45% in size); conditions: MDA-kb2 viability, CellTiter-Fluor, 16 h, cells co-treated with R1881 androgen agonist; series mostly up to 70.3 µM
How it was run: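 Cells were plated at 3,000 per well and left 5 h. Compounds in DMSO were then pinned in, followed by R1881. After 16 h at 37C, CellTiter-Fluor fluorescence gave viability.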

Measured: Potency

CC(C)c1ccc(C(=O)N=C(N)N)cc1S(C)(=O)=O
inactive: [1] | [2] | [3] | [4] | [5] | [6]

CC(C)COC(=O)COc1cc(Cl)c(Cl)cc1Cl
inactive: [1] | [2] | [3] | [4] | [5] | [6]

O=C(O)CCCc1c[nH]c2ccccc12
inactive: [1] | [2] | [3] | [4] | [5] | [6]

Cc1ccc(S(=O)(=O)NC(=O)NC2CCCCC2)cc1
inactive: [1] | [2] | [3] | [4] | [5] | [6]

Cc1cccc(C)c1NC(=O)c1cc(S(N)(=O)=O)c(Cl)cc1O
inactive: [1] | [2] | [3] | [4] | [5] | [6]

Cc1ccc(Nc2c(F)cccc2Cl)c(CC(=O)O)c1
inactive: [1] | [2] | [3] | [4] | [5] | [6]

O=C(O)CO
inactive: [1] | [2] | [3] | [4] | [5] | [6]

CC(O)Cn1cnc2c1c(=O)n(C)c(=O)n2C (configuration not stated)
inactive: [1] | [2] | [3] | [4] | [6]
